Rows were chosen to be rich in hits. Some 11% of all compounds tested hit in one or more screens of this group.
SW480 rereplic: induces DNA re-replication in SW480 colon adenocarcinoma cells | SW480 DNA re-replication, Hoechst DNA content imaging, 48 h | Potency, µM (series often up to 46.1 µM), inactives show at the top dose re-replication activation, usual class: activators | 1.8% of 340,000 active; also: potency is read from the fitted curve at half-maximal effect; % of control where 0% means no effect; nearly all actives have a fitted effect of over 55% in size
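First, 250 cells per well were seeded. Next, compound or vehicle (23 nL) was pinned in, plates sat 48 hr at 37 C. Finally Hoechst was added for 40 min before fluorescence scanning.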
VP16 counter: counter-screen for ROR gamma inhibitors: Gal4-VP16 reporter; 3.5% of 310,000 active; Potency, µM (series often up to 53.6 µM), for the others: at the highest dose activity, negative = inhibition, actives largely listed as inhibitors; Drosophila S2 Gal4-VP16 UAS-luciferase, luminescence, 20 h;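 also: Gal4-VP16 expression switched on by copper sulfate through the metallothionein promoter; potency is read from the fitted curve at half-maximal effect; % is scaled to controls: 0 for no effect and ±100 for the full control effect; nearly all actives have a fitted effect of over 50% in size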
MCF10A rerep: inducers of DNA re-replication in MCF 10A breast cells; MCF 10A DNA re-replication, Hoechst nuclear intensity, 48 h; Potency, µM (doses to about 46.1 µM), for inactives: at the highest dose activity, positive = re-replication, actives largely listed as activators; 2.9% of 350,000 active; also: potency is read from the fitted curve at half-maximal effect; % of control where 0% means no effect; nearly all actives have a fitted effect of over 50% in size
RORgamma inh: ROR gamma (mouse) transcription inhibition. P51450. 5.4% of 310,000 active. Potency, µM (titrated, usually from 53.6 µM), inactives show top-dose activity change, negative = inhibition, hits mostly inhibitors. Drosophila S2 Gal4-RORgamma UAS-luciferase reporter, 20 h; also: potency is read from the fitted curve at half-maximal effect; % is scaled to controls: 0 for no effect and ±100 for the full control effect; nearly all actives have a fitted effect of over 60% in size
Target sequence (P51450 whole entry, looked up, the tested form may be a part): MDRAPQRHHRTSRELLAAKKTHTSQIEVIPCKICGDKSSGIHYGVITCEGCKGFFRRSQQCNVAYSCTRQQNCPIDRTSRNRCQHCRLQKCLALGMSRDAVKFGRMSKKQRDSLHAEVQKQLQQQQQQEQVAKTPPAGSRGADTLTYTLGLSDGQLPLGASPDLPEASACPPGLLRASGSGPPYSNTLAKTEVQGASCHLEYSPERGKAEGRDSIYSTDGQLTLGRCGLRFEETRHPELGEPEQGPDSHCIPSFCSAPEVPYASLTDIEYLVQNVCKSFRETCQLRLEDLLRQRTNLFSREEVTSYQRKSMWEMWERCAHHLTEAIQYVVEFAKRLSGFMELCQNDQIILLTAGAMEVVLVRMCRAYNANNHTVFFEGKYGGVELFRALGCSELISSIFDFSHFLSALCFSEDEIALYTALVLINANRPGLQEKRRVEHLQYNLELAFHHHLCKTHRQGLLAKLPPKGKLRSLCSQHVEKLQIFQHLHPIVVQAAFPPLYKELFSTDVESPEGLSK
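Stably transfected Drosophila Schneider cells are the test system, with ROR gamma fused to Gal4 and luciferase under UAS control; luminescence is read after 20 hr of 700 uM copper sulfate induction at ambient temperature.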
IL-1B inflam inh: inflammasome signaling inhibition, IL-1 beta readout | activity change, % at 57.5 µM | 4.7% of 360,000 active | THP-1 LPS/ATP IL-1B secretion, AlphaLISA, 16 h; stronger effect = lower value; in the data active = activity change below about -50%; inconclusive = mostly about -30% to -49%; also: % is scaled to controls: 0 for no effect and ±100 for the full control effect
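Secreted IL-1B measured by AlphaLISA bead assay after 16 h compound exposure of THP-1 cells; compounds (final up to 57.5 uM) added 1 h before LPS (250 ng/mL) and ATP (1.25 mM) stimulation; lower signal means less secretion.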
The depositor's hits bear a star; ? = inconclusive; . = no result shown; [ ] = remark or other dose. Unless noted, calls follow the shape of the dose curve; as a rule, active = well fitted curve in the direction sought with a large enough effect; inconclusive = small, poorly fitted or top-dose-only effect, or another doubt; inactive = no such curve, though single readings can be large; an effect the other way counts as inactive or inconclusive.

SMILES	SW480 rereplic	VP16 counter	MCF10A rerep	RORgamma inh	IL-1B inflam inh
Nc1nonc1-n1nnc(C(=O)N/N=C/c2cccc(Cl)c2Cl)c1CN1CCCC1	21µM*	?	?	?	26
Cc1ccc2nc(NNC(=O)c3ccc4c(c3)OCCO4)sc2c1	2%	?	9%	4.5µM*	14
CSCCC(NC(=O)c1ccco1)C(=O)N(C)CC(=O)Nc1ccccc1Br (configuration not stated)	-4%	.	3%	.	4
C[C@H](CO)N1C[C@H](C)[C@@H](CN(C)Cc2ccc(C(=O)O)cc2)Oc2ncc(Br)cc2C1=O	.	.	.	.	0
COc1ccc(N2CC(C(=O)NCc3n[nH]c(=O)c4ccccc34)CC2=O)cc1 (configuration not stated)	-4%	.	1%	.	1
C/C(=N\NC(=O)c1cc2ccccc2cc1O)c1ccc(C)o1	?	?	?	8.9µM*	17
C[C@@H]1CC2C3CCC4=CC(=O)C=CC4(C)[C@@]3(F)[C@@H](O)CC2(C)[C@@]1(O)C(=O)CO (some centres not stated)	.	-4%	.	-2%	.
O=C(/C=C/c1ccccc1)/C=C/c1ccccc1	21µM*	?	3.3µM*	?	-98*
Cc1c(Cl)cccc1NC(=S)N=Nc1c(O)n(CN2CCOCC2)c2ccccc12	?	5µM*	8%	1.8µM*	3
O=C(Nc1ccccc1)Nc1nnc(-c2ccccc2)o1	-14%	-2%	3%	43%	-102*
N#Cc1cc2sc3nnc(-c4ccncc4)n3c2cc1C#N	-33%[9.22 µM]	?	29%	-29%	-83*
O=[N+]([O-])c1nn(-c2ccccc2)n(O)c1=NC1CCN(Cc2ccccc2)CC1	10µM*	19%[10 µM]	?	-4%	?
O=C(NCC(c1cccs1)N1CCOCC1)c1cc(S(=O)(=O)N2CCOCC2)ccc1F (configuration not stated)	3.3µM*	.	22%	.	-5
Cc1ccc(NC(=S)NCc2ccccc2)cc1S(=O)(=O)N1CCCCC1	?	?	0%	29%	-22
CC(C)Oc1ccc(CN2CCC2(C)C(=O)Nc2cccc(Oc3ccccc3)c2)cc1 (configuration not stated)	.	.	.	.	18
Cc1cc(C)n2nc(SCC(=O)N(CCC#N)c3ccc(F)cc3)nc2n1	-9%	.	-12%	.	-4
CN1CCN(NC(=O)c2cn(-c3ccccc3)nc2-c2cccs2)CC1	?	2%	3%	14%	-3
BrC(=C\c1ccccc1)/C=N/N1CCN(c2ccccc2)CC1	-3%	?	?	?	-81*
Cc1ccc(-n2c(-c3cccnc3)n[nH]c2=S)c(C)c1	-14%	?	3%	?	-1
CCCOc1ccc(C(F)(F)F)cc1NC(=O)CCc1c(C)noc1C	?	.	?	.	-26
O=C1CC(C(F)(F)C(F)(F)C(F)(F)F)=Nc2ccccc2N1	-4%	-2%	17%	-8%	-22
COc1ccc(NS(=O)(=O)c2cccc(C(=O)NNC(=O)c3ccc(Br)o3)c2)cc1	-41%	.	3%	.	-13
COc1ccc(Cn2c(=O)[nH]c3cc(C(=O)N4CCN(Cc5ccccc5)CC4)ccc3c2=O)cc1	2%	-4%	20%	?	-8
O=C(c1ccco1)N1N=C(c2cccs2)CC1c1ccccc1O (configuration not stated)	7%	-15%	?	1%	-12
COc1ccc2c(c1)CCC/C2=N\NC(=O)c1ccoc1C	5%	?	-1%	40µM*	-11
FC(F)(F)c1cc(NC(=S)NC23CC4CC(CC(C4)C2)C3)cc(C(F)(F)F)c1	.	?	.	-18%	.
CCn1ccnc1CN1CCc2c([nH]c3ccccc23)C1C1CCCCC1 (configuration not stated)	-3%	?	-4%	13µM*	29
CCc1ccc(/C=C(\C)C(=O)c2c(C)cc(C)[nH]c2=O)cc1	8%	?	0%	5%	-22
O=C(Nc1ccc(CN2CCOCC2)cc1)c1cc(Br)ccc1Cl	?	8%	?	1%	-51*

Screening results from PubChem BioAssay.
